Pf Dd2 growth – qHTS Primary assay for Inhibitors of Plasmodium falciparum Dd2 growth in vitro; P. falciparum Dd2 growth, SYBR Green, 72 h; Potency, µM (top dose mostly 28.9 µM), hits mostly inhibitors; 4.3% of 120,000 active; AID 1347417, 2020; active = well fitted inhibition curve with a large enough effect; also: nearly all actives have a fitted effect of over 65% in size
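Infected erythrocytes (Dd2, 0.3% parasitemia, 2.5% hematocrit final) are added to compound in RPMI-1640/Albumax II medium, grown 72 h at 37C in low oxygen, then lysed with saponin/Triton-X containing SYBR Green and read by fluorescence.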
Large screens that a line does not name were inactive; ! = a repeat was not active. Only a selection was taken, and hits are over-represented in it overall.

N#Cc1ccc(CN2CCCCCCNC(=O)[C@@H]3C[C@@H](C(=O)N4CCc5ccccc5C4)C[C@@H]32)cc1	Pf Dd2 growth 2.82µM
COc1ccc2[nH]c3c(c2c1)CCNC31CCN(C(=O)C2CCCO2)CC1 (centres undefined)	none
CN(C)C(=O)c1cc2c(s1)CCC(C(=O)N1CCN(c3cccc(Cl)c3)CC1)C2 (centres undefined)	Pf Dd2 growth 5µM
CC(C)C[C@@H]1N[C@H](C(=O)NCCCn2ccnc2)Cc2c[nH]c3cccc1c23	Pf Dd2 growth 8.9µM
COc1cccc(C(=O)Nc2ccc(S(=O)(=O)N(Cc3ccccc3)c3ccccc3)cc2)c1	none
O=C(O)c1cncc(-c2cccc(CN3CCOCC3)c2)n1	none
CCc1nn(-c2ccc(F)cc2)c(Oc2ccccc2)c1CCC(=O)N(C)C(C)C	none
CCc1ccccc1NC(=O)c1cc(-c2ccc(Cl)s2)nc2ccccc12	none
Cc1cc(C)n(CC(=O)NCC2(C)CCOCC2)n1	none
Cc1ccccc1C(=O)N1CCC(c2n[nH]c(=O)n2-c2ccccc2)CC1	none
O=C1CC(c2ccccc2)N(Cc2ccncc2)CCCNCCN1 (centres undefined)	none
CC(C)N1C(=O)C2(CCCCC2)C1C(=O)NCCCN1CCN(c2ccccc2)CC1 (centres undefined)	none
CC1=C[C@@H](CC#N)[C@H](C(C)C)C[C@H]1CC(=O)N1CCC(C)CC1	none
CCNC(=O)NC[C@@H]1C=C(C)[C@H](CC(=O)NCc2ccccn2)C[C@H]1C(C)C	none
CN1CCC2(CC1)Cc1ccccc1CN([S+](C)(=O)[O-])C2	none
CC(=O)NC1(C)CCN(Cc2ccc(-c3ccccc3OCc3ccccc3)cc2)C1 (centres undefined)	Pf Dd2 growth 13µM
COc1ccccc1C(=O)Nc1ccc(C(O)[C@H]2COCC(=O)N2)cc1 (some centres undefined)	none
O=C(c1ccccn1)N1CCC12Cc1ccccc1NC2=O (centres undefined)	none
Cc1ccc(C(=O)N2CCC3(CC2)NC(=O)N(c2ccc(F)cc2)N3)cc1	none
CCOc1ccccc1CNC(=O)[C@H]1CCC[C@H]1NC(=O)c1ccc(OC)cc1	Pf Dd2 growth 11.2µM
CSc1ccc(CCNC(=O)c2ccc3c(c2)c(C)c(C)n3Cc2ccc(F)cc2)cc1	none
CCC(=O)Nc1cc(C(=O)NCc2ccc(N3CCN(C)CC3)cc2)c2ccc(C)nc2c1	Pf Dd2 growth 10µM
Cc1oc2c(c1C(=O)NCCc1ccncc1)CN(C)CC2	none
O=c1[nH]c(C2CCN(Cc3ccc(C(F)(F)F)cc3)CC2)nn1Cc1ccccc1	none
O=C(O)COCC(=O)N[C@H]1CCN2C(=O)c3cc(-c4ccccc4)ccc3NC(=O)[C@H]12	none
COc1ccc(CN2C(=O)CO[C@H](c3ccc(NC(=O)c4cccs4)cc3)[C@H]2CO)cc1	none
CC1=NOC2(CCN(Cc3ccccc3)CC2)C1	none
O=C(Nc1ccccc1)N1CCOC(CN(CC2CC2)C(=O)c2cccc(F)c2)C1 (centres undefined)	none
COc1ccc(CC(=O)N2CCC3(C2)C(=O)N(CCc2ccccc2)c2ccccc23)cc1 (centres undefined)	none
CC1=C[C@@H](CNC(=O)CCC(=O)O)[C@H](C(C)C)C[C@H]1Cc1nc2ccc(C)cc2[nH]1	none
CCOc1ccc2c(c1)c(=O)c(S(=O)(=O)c1ccccc1)cn2CC(=O)Nc1ccccc1OC	Pf Dd2 growth 11µM
CC1=C[C@@H](CN(C)Cc2cccnc2)[C@H](C(C)C)C[C@H]1Cc1nnc(-c2ccc([N+](=O)[O-])cc2)o1	Pf Dd2 growth 4.5µM
Cc1noc2ncnc(N3CCCC(C(=O)NCCC(C)C)C3)c12 (centres undefined)	none
CC(=O)N1CCOc2cc(S(=O)(=O)Nc3cccc(C(F)(F)F)c3)c(Cl)cc21	Pf Dd2 growth 13µM
CCOc1cc(=O)n2c(c1C(=O)Nc1cc(Cl)ccc1Cl)CCCC2	none
O=C(C1CC1)N1CCC2(C1)C(=O)N(CCc1ccccc1)c1ccccc12 (centres undefined)	Pf Dd2 growth 6.3µM!
CC(C)CC(=O)NC1CCN(c2cn[nH]c(=O)c2)CC1	none
CCOc1ccc(-c2cn3c(n2)sc2cc(C(=O)NC4CCCc5ccccc54)ccc23)cc1 (centres undefined)	none
COc1ccc(CN2CCn3c(nnc3C3CCCNC3)C2)cc1 (centres undefined)	none
Cc1cccc(N2CCN(C(=O)CCc3c(C)nc4c(c3C)c(=O)n(C)c(=O)n4C)CC2)c1C	none
O=C([C@@H]1C[C@H](F)CN1C(=O)Nc1ccc(Br)cc1)N1CCCCC1	none
CCC(=O)N1CCCC(c2nc(-c3cccnc3)no2)CCNC(=O)CC1 (centres undefined)	none
Cc1ccc(N2CCN(C(=O)C3CCCN(c4cnc5nccnc5c4)C3)CC2)cc1 (centres undefined)	none
CCc1nc(-c2c3n(c(=O)n(CC(=O)Nc4ccc(Cl)cc4F)c2=O)CCCC3)no1	none
CN(C)c1ccc(CNC2(Cc3cc(-c4cccc(O)c4)on3)COC2)cc1	none
O=C(N[C@H]1CCN2C(=O)N(c3ccc(F)c(Cl)c3)C(=O)[C@@H]2C1)c1cccs1	none
COc1ccc(-c2cc(-c3cccc(C(N)=O)c3)cn3cncc23)cc1	Pf Dd2 growth 3.5µM
c1cnc2nc(-c3ccncc3)[nH]c2c1	none
NC(=O)[C@H](Cc1ccc(O)cc1)NC(=O)[C@@]1(O)C[C@@H](O)[C@H](O)[C@@H](NC(=O)CC2(CC(=O)O)CCCC2)C1	none
CC(C)C(=O)N1CCCC2(Cc3ccccc3CN2[S+](=O)([O-])c2ccccc2)C1 (centres undefined)	none
CN1Cc2cccn2CC1CNC(=O)c1cccn1C (centres undefined)	none
COCc1ncc2c(n1)CCCN(CC(=O)NCc1ccccc1OC)C2=O	none
CC(C)CN1CCN(C(=O)C2CCCN(S(C)(=O)=O)CCC(=O)NCC2)CC1 (centres undefined)	none
O=C(NCCc1ccccc1)C1c2ccccc2C(=O)N(Cc2ccccc2)C12CCCC2 (centres undefined)	none
Cc1cn2nc(C(=O)NCc3ccccc3Cl)cc2c(N2CCCC2)n1	Pf Dd2 growth 8.91µM
CC(C)C(=O)N1CCC(NCCOc2ccccc2Cl)CC1	none
COCCNC(=O)[C@H]1C[C@H](Oc2cccnc2)CN1C(=O)Nc1ccc(OC)cc1	none
O=C1c2cc(N3CCOCC3)nc(-c3cccc(O)c3)c2CN1CC(F)(F)F	Pf Dd2 growth 2.8µM
CC1(C(=O)NCc2cccnc2)CCc2cnc(NCc3ccccc3)nc21 (centres undefined)	none
O=C(Cn1ncc2c3ccccc3n(Cc3ccc(F)cc3)c2c1=O)NCCC1=CCCCC1	none
Cc1ccc(Cl)cc1NC(=O)N1CC(C(=O)N(C)C)C2(CCOCC2)C1 (centres undefined)	none
CC(C)C(=O)N1Cc2ccccc2CC2(CCN(CC3CCNCC3)C2)C1 (centres undefined)	none
CCOc1ccc2c(n1)CCN(C(=O)c1cnccn1)C2	none
CCc1cccc(-n2c(=O)c3cccnc3n2CC(=O)NCc2ccc(C)cc2)c1	Pf Dd2 growth 1.1µM
CCNCc1ccc(-c2ccc(Cl)cc2)o1	Pf Dd2 growth 13µM
COc1cccc(N2CC(C(=O)NCc3cccs3)NC2=O)c1 (centres undefined)	none
CCCS(=O)(=O)N1CCC(CCOC)(NC(=O)C2CC2)CC1	none
Cc1nc2cc(-c3nc(CC4CCN(C)CC4)nn3CCO)ccc2s1	none
CC(C)CN1C(=O)CO[C@H](c2ccc(NS(=O)(=O)c3cccc(F)c3)cc2)[C@H]1CO	none
